Data reported in PubChem BioAssay AID624331 (National Center for Advancing Translational Sciences (NCATS), 2012).
Inconclusive results are not listed. Entries that show only a call come without a potency. The source made the active and inactive calls. Calls come from the whole dose curve; as a rule, active = well fitted activation curve with a large enough effect; inconclusive = small, poorly fitted or top-dose-only effect; inactive = no such curve, though single readings can be large or run the other way.

Experiment: qHTS assay for re-activators of p53 using a Luc reporter: Hit Validation with no p53 Expressed
Settings: p53-null cells, luciferase reporter counter-screen; series mostly up to 46.1 µM
Procedure, shortened: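 Counter-screen of primary hits in a cell line not transfected with p53, in Opti-MEM with 10% FBS; compounds at several concentrations (10 mM stock, 1:5; top 46.1 µM in well), 24 h at 37 deg C, 5% CO2. Luminescence read after 10 min with Amplite reagent.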

SMILES | Potency
O=C(Nc1cnc2ccccc2c1)C1COc2ccccc2O1 (stereo not given) | inactive
O=C(Nc1ccc(OC(F)(F)F)cc1)c1cnc2n(c1=O)CCS2 | inactive
CCN(CC)c1ccc(NC(=O)CN2CCN(CC(=O)Nc3ccccc3F)CC2)cc1 | inactive
CCOc1ccc2c(c1)C(C)=CC(C)(C)N2S(=O)(=O)c1ccc(NC(C)=O)cc1 | inactive
CCCSc1ccc2nc(-c3ccccc3)cn2c1 | inactive
O=C(Oc1c(Cl)cc(Cl)c2cccnc12)c1cccc([N+](=O)[O-])c1 | inactive
Cc1ccc(C(=O)OCC(=O)NCC2COc3ccccc3O2)cc1 (stereo not given) | inactive
N#CCc1nc(CSc2nc3ccccc3s2)cs1 | inactive
S=C(Nc1cccc(Br)c1)c1ccccc1 | inactive
N#Cc1c(NC(=O)/C=C/c2ccco2)sc2c1CCCC2 | inactive
O=[N+]([O-])c1cc(C(F)(F)F)ccc1NCCc1c[nH]c2ccccc12 | inactive
Oc1ccccc1-c1cc(-c2ccc3c(c2)OCCO3)n[nH]1 | inactive
Cc1cc(=O)[nH]c(N/N=C/c2ccccn2)n1 | inactive
CCCCn1c(/C=N/Nc2nc3ccccc3[nH]2)nc2ccccc21 | inactive
Cc1cc(NC(=O)c2c(F)c(F)c(F)c(F)c2F)no1 | inactive
O=C1NCCCc2c1oc1ccc(O)cc21 | inactive
COc1ccccc1C(=O)NNC(=O)c1cccc(F)c1 | inactive
c1ccc(-c2cc3cc4c(cc3cn2)OCO4)cc1 | inactive
CCOC(=O)C1=C(C)Nc2ncnn2C1c1c[nH]c2ccccc12 (stereo not given) | inactive
O=C(Nc1cccc(N=Cc2cc(Cl)cc(Br)c2O)c1)c1ccco1 | inactive

SMILES | Potency
O=C(Nc1nnc(-c2cccs2)o1)c1cccc(Oc2ccccc2)c1 | inactive
O=C(Nc1cccc(O)c1)C(=O)Nc1ccccn1 | inactive
O=C(NCCCc1ccccc1)c1cc(COc2c(F)cccc2F)on1 | inactive
CCC(=O)Nc1cccc(NC(=S)NC(=O)c2ccc(Cl)cc2)c1 | inactive
CN(NC1CC(=O)N(c2ccccc2)C1=O)c1ccccc1 (stereo not given) | inactive
CCn1c(C)nc2cc(C(=O)NNC(=O)c3ccc(C)cc3)ccc21 | inactive
O=C(NNC(=O)c1cc(-c2ccccc2)nn1-c1ccccc1)c1ccccc1 | inactive
N#Cc1nc(COc2ccccc2)oc1N1CCOCC1 | inactive
O=c1[nH]c(N/N=C/c2ccc(O)cc2)nc2ccccc12 | inactive
Cc1ccc(OCC(=O)c2cc(C)n(C)c2C)c([N+](=O)[O-])n1 | inactive
O=C(NCc1ccc(-c2nc3ccccc3s2)cc1)c1cc2ccccc2o1 | inactive
CSCCC(NC(=O)c1ccc(Cl)cc1Cl)C(=O)N1CC(C)OC(C)C1 (stereo not given) | inactive
O=C(CCN1C(=O)/C(=C/c2ccccc2Cl)SC1=S)N1CCOCC1 | inactive
O=C(N/N=C/c1cccs1)c1n[nH]c2c1CCC2 | inactive
O=C(c1cccs1)c1coc2ccc(O)cc12 | inactive
Cc1ccc(C(=O)CC(=O)COc2ccc(Cl)cc2)cc1 | inactive
CCN(CC(=O)NCc1cccs1)c1ccc(S(=O)(=O)N2CCOCC2)cn1 | inactive
Fc1cccc(NCc2cn3ccccc3n2)c1 | inactive
O=C(O)/C=C/c1nc(-c2ccccc2)n2ccccc12 | inactive
C=CCn1c(P(C)(=O)O)nc2ccccc21 | inactive
